According to the supplement of paper PMC4466236:
Whole data set: some 33,000 sequences, median “E-score (dimensionless, -0.5 to 0.5)” near -0.058, cut for the highest 2% near 0.35. What follows is part of a selection rich in the highest values, with near analogues and random picks from the rest.

The sequences below were run on MvaT (assay: PBM 8-mer E-score (mean of HK and ME arrays) (E-score (dimensionless, -0.5 to 0.5)); higher = stronger relative binding preference).
Experimental: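 Protein binding microarray: GST-tagged full-length MvaT (P. aeruginosa PAO1) bound to two universal double-stranded 60-mer arrays (ME and HK), each with a constant 25-mer primer and a variable 35-mer region covering all 8-mers. The 8-mer E-score (rank-based, range -0.5 to 0.5, >0.45 = specific binding) is the mean of the two arrays.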

Row | Sequence | PBM 8-mer E-score
1 | CATATACG | 0.143
2 | CTATGTAC | 0.112
3 | GCTAATCA | 0.0157
4 | GCCCACGA | -0.205
5 | CAGCTTAG | -0.203
6 | TCATTAAA | 0.228
7 | GATTTACA | 0.072
8 | ATATATAG | 0.468
9 | GTTAACTA | 0.362
10 | AATTTTTG | 0.194
11 | ACATAACG | 0.183
12 | AAAATACT | 0.272
13 | CACTCCTG | -0.121
14 | CATAACTA | 0.286
15 | ATAATTTG | 0.298
16 | GAATTTTA | 0.254
17 | CGAATATC | 0.0677
18 | ACAAGGTA | -0.0731
19 | CACCCAGA | -0.158
20 | TAGGAAAA | 0.015
21 | AGGACTCG | -0.265
22 | ACCGTAGA | -0.0538
23 | GAAAGTTA | 0.346
24 | GTTTTATA | 0.243
25 | ATAATGCG | 0.271

Row | Sequence | PBM 8-mer E-score
26 | GTACCTTA | 0.119
27 | ATATAGAT | 0.35
28 | TATAACAA | 0.355
29 | TGAAATAA | 0.314
30 | CCGGATAC | -0.146
31 | AGGGCATG | -0.207
32 | AATTATAT | 0.461
33 | CATAAATC | 0.163
34 | AGTTATCA | 0.242
35 | TCCTTCAA | -0.14
36 | ATTTCGTC | 0.0525
37 | GTTATTAA | 0.383
38 | AGCTAAGA | -0.0322
39 | AAGCCGGA | -0.238
40 | ATTGTTAG | 0.235
41 | TATATTGA | 0.387
42 | AAATAATT | 0.438
43 | GCATTTAA | 0.326
44 | ATTTTACA | 0.371
45 | ATTCCGGA | 0.138
46 | ATGTGGGA | 0.0305
47 | AAGCTTTA | 0.0937
48 | CGTGCGGA | -0.146
49 | AGTTTAAT | 0.379
50 | AAAATTTT | 0.354

Row | Sequence | PBM 8-mer E-score
51 | AATGTTAT | 0.372
52 | CTAGAGAG | -0.241
53 | CTTTATCA | 0.182
54 | AACTTTTA | 0.34
55 | CTTCTTTC | 0.015
56 | CCCTTCAG | -0.27
57 | CAATAAAA | 0.286
58 | CCAAGTTC | 0.0376
59 | GTTGCAAC | 0.157
60 | GATATAAC | 0.372
61 | ACTTATGA | 0.248
62 | CGAAATAC | 0.0434
63 | CTCTAAAA | 0.0251
64 | AAAAATTA | 0.275
65 | ACATACAT | 0.275
66 | ACTATTTC | 0.201
67 | AGTATGTG | 0.209
68 | AGCACAGG | -0.197
69 | ACAGTGCA | -0.0545
70 | AAATCAGT | 0.111
71 | TGGCAACA | -0.122
72 | AAAACTTG | 0.1
73 | CGTTATTC | 0.24
74 | AGAATAAG | 0.252
75 | AAATAAAA | 0.419

Row | Sequence | PBM 8-mer E-score
76 | ACTAATTA | 0.45
77 | CTATTTAC | 0.318
78 | CTTTATAA | 0.344
79 | AACCCAGT | -0.0508
80 | GGGACGGA | -0.273
81 | CACTTAGC | -0.0629
82 | ATATTTGG | 0.177
83 | TATACTAA | 0.391
84 | ATCTCATA | -0.00882
85 | AAGTGACT | 0.00519
86 | GCTGTAAC | 0.00489
87 | AGTATATG | 0.351
88 | TGAGTTAA | 0.272
89 | ATCGAATC | -0.0636
90 | AACCGAAG | 0.0622
91 | CAGTTTAA | 0.26
92 | ACTTATAT | 0.424
93 | ATGATCAC | -0.0926
94 | CCGTTCGC | -0.222
95 | CGTTGTAC | -0.0465
96 | GCCATCGC | -0.219
97 | AATAAATT | 0.436
98 | CCAATTAA | 0.306
99 | GAATTAAC | 0.256
100 | GAAAACAC | 0.0574

Row | Sequence | PBM 8-mer E-score
101 | GACAGAAC | -0.0903
102 | GTGATAAA | 0.211
103 | GGCTTTGA | -0.0706
104 | CGAAAGTC | -0.0957
105 | ACCATATC | 0.099
106 | CCTGATGC | -0.163
107 | ATCCGAGG | -0.119
108 | CAAACTAA | 0.376
109 | GGTATAAA | 0.339
110 | ACTATTTA | 0.345
111 | TGCAGGCA | -0.0892
112 | GCATCAGC | -0.135
113 | GTTTAATA | 0.407
114 | CATAAGGA | -0.0113
115 | CAAGAAAA | -0.021
116 | ACTTAATA | 0.4
117 | ATGGAGTA | 0.0119
118 | ATCATTCC | -0.0603
119 | ATGCAGAA | 0.0633
120 | CTAATTAA | 0.413
121 | GACCGCTA | -0.115
122 | ATGACCAC | -0.00499
123 | ACATATGA | 0.179
124 | AGCTGTCA | -0.156
125 | CATATAAC | 0.415

Row | Sequence | PBM 8-mer E-score
126 | AGATTTAA | 0.273
127 | ATGCGTCC | -0.205
128 | AGGTTCCG | -0.212
129 | CAAAAATC | 0.0508
130 | CCCGCGTA | -0.177
131 | GGGATATA | 0.218
132 | TTGAGAAA | 0.135
133 | AGAGGTCA | -0.266
134 | AACCGTTG | -0.0901
135 | TGATGGAA | 0.0193
136 | CCCTGGAA | -0.276
137 | CCAATATC | 0.194
138 | AATGATTC | 0.144
139 | ACGTTGAT | 0.0529
140 | AGTAAATG | 0.175
141 | ACGCAGTG | -0.257
142 | AAAATAGA | 0.173
143 | AATAATAA | 0.478
144 | ATGTATTC | 0.152
145 | GATATTAA | 0.438
146 | GATTTATA | 0.398
147 | CTTAATTA | 0.454
148 | GACTATTA | 0.305
149 | ATTAAGAG | 0.297
150 | AGTGCCGG | -0.0286

Row | Sequence | PBM 8-mer E-score
151 | AAAGTAAA | 0.306
152 | AAATTGCT | 0.214
153 | TGCGTCAA | -0.0324
154 | CAAATTTA | 0.22
155 | CGTAATAA | 0.398
156 | AGTATTAG | 0.27
157 | AATAACCC | 0.226
158 | CAAAACAC | 0.0954
159 | GATATCAC | 0.119
160 | ATTGGATG | 0.131
161 | CCAAACGC | -0.0718
162 | AGTGCTAC | -0.0841
163 | AGTATACC | 0.234
164 | AGAATTAT | 0.315
165 | GGGTAACC | -0.246
166 | ATGAATAG | 0.131
167 | AATATGTG | 0.368
168 | GTAACTTA | 0.37
169 | ATTCAAAC | 0.174
170 | ACTTATAG | 0.251
171 | CAGGCTCG | -0.325
172 | CATTAATG | 0.34
